The record followed here is ChEMBL document CHEMBL1961873, “Compounds: GSK PKIS; Assays: Nanosyn kinase panel” (2012).

The structures appear in SMILES notation.

For assay [1], the target named is T1, Serine/threonine-protein kinase D2 (Homo sapiens) (UniProt Q9BZL6).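 Further: mean value of PRKD2 inhibition, from the GSK PKIS screening panel.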
T1 sequence (whole entry): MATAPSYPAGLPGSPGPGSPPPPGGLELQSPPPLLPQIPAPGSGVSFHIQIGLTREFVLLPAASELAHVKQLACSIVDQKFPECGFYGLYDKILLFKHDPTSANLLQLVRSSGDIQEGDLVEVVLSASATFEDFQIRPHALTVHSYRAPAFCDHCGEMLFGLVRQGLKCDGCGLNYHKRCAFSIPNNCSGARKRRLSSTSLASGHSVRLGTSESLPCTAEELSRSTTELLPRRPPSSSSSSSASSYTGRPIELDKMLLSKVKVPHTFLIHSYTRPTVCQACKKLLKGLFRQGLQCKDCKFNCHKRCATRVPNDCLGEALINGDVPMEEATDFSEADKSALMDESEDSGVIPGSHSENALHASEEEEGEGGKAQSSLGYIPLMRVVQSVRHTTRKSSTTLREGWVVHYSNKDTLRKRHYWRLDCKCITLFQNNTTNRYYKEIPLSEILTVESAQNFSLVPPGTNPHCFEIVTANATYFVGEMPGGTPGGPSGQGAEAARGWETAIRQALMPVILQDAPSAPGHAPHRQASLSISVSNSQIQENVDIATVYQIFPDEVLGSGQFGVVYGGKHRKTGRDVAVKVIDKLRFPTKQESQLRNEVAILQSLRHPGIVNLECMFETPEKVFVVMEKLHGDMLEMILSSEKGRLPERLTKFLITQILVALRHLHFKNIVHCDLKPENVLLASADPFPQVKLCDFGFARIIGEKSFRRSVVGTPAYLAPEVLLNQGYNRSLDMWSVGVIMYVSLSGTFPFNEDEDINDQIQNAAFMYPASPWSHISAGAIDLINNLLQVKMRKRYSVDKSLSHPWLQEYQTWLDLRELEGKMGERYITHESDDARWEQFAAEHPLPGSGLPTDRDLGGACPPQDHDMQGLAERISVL
Conditions: at 1 µM.

Assay [2] has as its target T2, Serine/threonine-protein kinase D3 (Homo sapiens) (UniProt O94806).
T2 sequence (whole entry): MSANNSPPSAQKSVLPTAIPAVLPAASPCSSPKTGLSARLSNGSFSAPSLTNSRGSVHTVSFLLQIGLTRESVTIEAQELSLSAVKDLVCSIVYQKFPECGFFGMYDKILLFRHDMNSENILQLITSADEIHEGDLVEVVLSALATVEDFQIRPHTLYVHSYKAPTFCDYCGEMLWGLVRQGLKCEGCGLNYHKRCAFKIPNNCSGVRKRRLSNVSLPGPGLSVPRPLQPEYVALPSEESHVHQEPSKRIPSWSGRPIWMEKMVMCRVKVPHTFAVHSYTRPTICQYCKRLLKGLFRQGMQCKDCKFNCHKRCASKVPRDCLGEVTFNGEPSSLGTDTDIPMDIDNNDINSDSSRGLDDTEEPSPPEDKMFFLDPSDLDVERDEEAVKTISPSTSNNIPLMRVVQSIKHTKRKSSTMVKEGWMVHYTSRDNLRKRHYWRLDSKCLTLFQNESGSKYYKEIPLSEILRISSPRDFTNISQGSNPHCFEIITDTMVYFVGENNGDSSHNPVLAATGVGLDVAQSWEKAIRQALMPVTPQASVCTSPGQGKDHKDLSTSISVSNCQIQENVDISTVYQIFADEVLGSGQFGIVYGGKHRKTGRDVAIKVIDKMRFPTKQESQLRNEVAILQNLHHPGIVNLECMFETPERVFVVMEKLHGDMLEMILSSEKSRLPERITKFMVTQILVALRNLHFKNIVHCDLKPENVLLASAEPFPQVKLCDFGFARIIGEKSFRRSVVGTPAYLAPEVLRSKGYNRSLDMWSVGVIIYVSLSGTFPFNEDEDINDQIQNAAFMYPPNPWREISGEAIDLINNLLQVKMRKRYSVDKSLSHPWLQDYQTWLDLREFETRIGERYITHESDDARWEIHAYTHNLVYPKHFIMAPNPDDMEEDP
The conditions noted are these: at 0.1 µM.

The target of assay [3] is T2, Serine/threonine-protein kinase D3 (Homo sapiens). The conditions noted are these: at 1 µM.
Assay [4] has as its target T3, cGMP-dependent protein kinase 1 (Homo sapiens) (UniProt Q13976).
T3 sequence (whole entry): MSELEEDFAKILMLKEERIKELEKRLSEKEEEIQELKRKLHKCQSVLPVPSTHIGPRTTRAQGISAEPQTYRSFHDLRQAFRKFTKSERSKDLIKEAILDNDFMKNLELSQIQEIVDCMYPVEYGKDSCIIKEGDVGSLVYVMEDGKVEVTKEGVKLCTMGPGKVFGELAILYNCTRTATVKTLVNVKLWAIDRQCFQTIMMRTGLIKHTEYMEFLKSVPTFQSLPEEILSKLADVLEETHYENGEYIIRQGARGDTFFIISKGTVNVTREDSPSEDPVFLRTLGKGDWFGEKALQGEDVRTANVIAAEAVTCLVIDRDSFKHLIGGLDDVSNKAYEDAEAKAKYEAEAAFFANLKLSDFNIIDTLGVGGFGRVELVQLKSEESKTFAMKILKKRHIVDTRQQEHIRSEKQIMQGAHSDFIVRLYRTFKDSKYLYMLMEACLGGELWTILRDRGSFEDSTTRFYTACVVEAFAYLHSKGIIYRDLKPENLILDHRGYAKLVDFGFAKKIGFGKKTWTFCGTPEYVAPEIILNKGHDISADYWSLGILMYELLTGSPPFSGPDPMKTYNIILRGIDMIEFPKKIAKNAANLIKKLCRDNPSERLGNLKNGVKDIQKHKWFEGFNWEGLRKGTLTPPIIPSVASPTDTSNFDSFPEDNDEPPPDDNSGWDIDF
Conditions: at 0.1 µM.

Assay [5] concerns the target T3, cGMP-dependent protein kinase 1 (Homo sapiens). Conditions: at 1 µM.
The target in assay [6] is T4, cGMP-dependent protein kinase 2 (Homo sapiens) (UniProt Q13237).
T4 sequence (whole entry): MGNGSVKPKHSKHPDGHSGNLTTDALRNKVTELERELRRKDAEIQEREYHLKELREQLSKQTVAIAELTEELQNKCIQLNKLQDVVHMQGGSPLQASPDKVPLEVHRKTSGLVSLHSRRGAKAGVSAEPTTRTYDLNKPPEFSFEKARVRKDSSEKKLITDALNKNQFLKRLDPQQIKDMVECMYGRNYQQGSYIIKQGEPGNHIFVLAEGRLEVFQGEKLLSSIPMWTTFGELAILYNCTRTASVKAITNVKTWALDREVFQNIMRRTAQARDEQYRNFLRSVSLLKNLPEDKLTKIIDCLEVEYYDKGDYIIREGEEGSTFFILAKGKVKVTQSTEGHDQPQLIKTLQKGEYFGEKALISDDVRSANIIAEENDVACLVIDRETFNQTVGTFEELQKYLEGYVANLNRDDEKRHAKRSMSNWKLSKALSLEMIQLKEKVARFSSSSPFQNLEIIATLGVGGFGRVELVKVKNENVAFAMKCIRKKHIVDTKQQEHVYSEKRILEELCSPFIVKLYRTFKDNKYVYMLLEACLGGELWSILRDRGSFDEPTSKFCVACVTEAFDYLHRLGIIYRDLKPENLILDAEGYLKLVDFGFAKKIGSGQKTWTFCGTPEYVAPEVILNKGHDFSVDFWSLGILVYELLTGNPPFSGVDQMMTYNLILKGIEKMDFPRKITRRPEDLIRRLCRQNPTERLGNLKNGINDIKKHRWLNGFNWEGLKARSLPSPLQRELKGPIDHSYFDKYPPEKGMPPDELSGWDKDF
Conditions: at 0.1 µM.

Assay [7] addresses T4, cGMP-dependent protein kinase 2 (Homo sapiens). Conditions: at 1 µM.
Assay [8] concerns the target T5, cAMP-dependent protein kinase catalytic subunit PRKX (Homo sapiens) (UniProt P51817).
T5 sequence (whole entry): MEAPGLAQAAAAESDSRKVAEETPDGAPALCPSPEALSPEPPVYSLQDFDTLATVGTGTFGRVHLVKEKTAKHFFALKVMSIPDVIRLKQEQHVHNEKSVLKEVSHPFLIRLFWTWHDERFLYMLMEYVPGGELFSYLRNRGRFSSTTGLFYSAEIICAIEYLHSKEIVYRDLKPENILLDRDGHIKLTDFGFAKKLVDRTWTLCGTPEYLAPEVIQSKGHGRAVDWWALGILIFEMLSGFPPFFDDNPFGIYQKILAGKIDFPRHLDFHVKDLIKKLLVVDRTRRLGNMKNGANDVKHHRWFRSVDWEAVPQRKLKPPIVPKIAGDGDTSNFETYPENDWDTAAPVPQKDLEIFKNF
The conditions noted are these: at 0.1 µM.

Assay [9] has as its target T5, cAMP-dependent protein kinase catalytic subunit PRKX (Homo sapiens). Conditions: at 1 µM.
Assay [10] deals with Rho-associated protein kinase 1 (Homo sapiens) (UniProt Q13464). The conditions noted are these: at 0.1 µM.
Sequence of Rho-associated protein kinase 1 (Homo sapiens) (Q13464 2-1354 limits assumed): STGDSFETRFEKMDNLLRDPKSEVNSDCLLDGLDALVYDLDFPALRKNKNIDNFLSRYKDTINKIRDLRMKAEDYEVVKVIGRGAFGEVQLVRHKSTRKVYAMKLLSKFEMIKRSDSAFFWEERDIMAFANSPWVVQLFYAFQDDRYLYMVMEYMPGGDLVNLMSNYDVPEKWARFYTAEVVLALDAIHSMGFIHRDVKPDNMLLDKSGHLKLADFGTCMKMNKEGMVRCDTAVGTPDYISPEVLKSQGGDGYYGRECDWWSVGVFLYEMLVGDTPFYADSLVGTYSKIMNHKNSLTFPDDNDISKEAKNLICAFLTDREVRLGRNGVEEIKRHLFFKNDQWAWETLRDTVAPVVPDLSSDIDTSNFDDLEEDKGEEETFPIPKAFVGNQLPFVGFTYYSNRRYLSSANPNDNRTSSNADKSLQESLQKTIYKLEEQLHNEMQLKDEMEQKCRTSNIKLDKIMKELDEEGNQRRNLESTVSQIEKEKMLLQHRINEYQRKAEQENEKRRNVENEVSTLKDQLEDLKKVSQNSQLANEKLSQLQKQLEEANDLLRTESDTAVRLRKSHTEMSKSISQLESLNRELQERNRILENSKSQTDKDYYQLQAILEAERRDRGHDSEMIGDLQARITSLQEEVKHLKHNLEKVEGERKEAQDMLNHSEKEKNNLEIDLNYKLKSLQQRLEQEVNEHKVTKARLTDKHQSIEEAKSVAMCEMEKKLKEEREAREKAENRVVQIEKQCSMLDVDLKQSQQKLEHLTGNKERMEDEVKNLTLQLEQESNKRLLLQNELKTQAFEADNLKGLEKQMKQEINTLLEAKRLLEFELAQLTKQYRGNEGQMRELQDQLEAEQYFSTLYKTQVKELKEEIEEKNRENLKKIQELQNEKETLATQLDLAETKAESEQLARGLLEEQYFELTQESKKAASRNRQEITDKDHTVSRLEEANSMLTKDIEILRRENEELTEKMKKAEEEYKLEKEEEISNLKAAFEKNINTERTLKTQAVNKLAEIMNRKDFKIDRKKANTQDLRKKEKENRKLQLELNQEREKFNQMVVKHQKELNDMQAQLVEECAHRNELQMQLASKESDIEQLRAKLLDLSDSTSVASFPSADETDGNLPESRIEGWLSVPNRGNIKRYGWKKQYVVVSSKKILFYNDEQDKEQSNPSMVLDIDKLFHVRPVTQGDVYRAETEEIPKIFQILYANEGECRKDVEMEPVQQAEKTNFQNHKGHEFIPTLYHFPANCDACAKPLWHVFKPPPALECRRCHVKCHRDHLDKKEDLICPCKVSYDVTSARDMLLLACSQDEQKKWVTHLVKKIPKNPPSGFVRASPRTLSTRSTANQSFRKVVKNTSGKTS

Turning to `COC(=O)Nc1nc2cc(Oc3ccc(NC(=O)Nc4cccc(Br)c4)cc3)ccc2[nH]1`, the inhibition stood at 4.58% in assay [1]; 2.07% in assay [2]; 3.88% in assay [3]; 1.83% in [4]; 2.02% in [5]; 0.8% in assay [6]. Further, the inhibition amounted to 2.14% in [7], 1.95% in assay [8], 1.14% in [9] and 2.54% in [10].

As for `COc1ccc(-c2nn3ncccc3c2-c2ccnc(Nc3cccc(C(F)(F)F)c3)n2)cc1`, the inhibition in assay [1] amounted to 3.1%; in assay [2], 3.18%; in assay [3], 3.3%; in assay [4], 1.97%; in assay [5], 2.64%; in assay [6] it was 1.78%. Moreover, the inhibition in assay [7] turned out to be 2.6%; in [8], 2.11%; in assay [9], 1.89%; in assay [10] it was 0.25%.

For the compound `NC(=O)c1sc(-n2cnc3ccccc32)cc1OCc1ccccc1Br`, the inhibition is 6.86% in [1]; 5.8% in assay [2]; 8.54% in assay [3]; 3.41% in assay [4]; 5.69% in assay [5]; 3.61% in assay [6]. For the same compound, the inhibition in assay [7] was 5.73%; in assay [8] it was 3.19%; in assay [9], 5.64%; in [10], 2.06%.

With `CCS(=O)(=O)c1ccc(OC)c(Nc2nccc(N(C)c3ccc4c(C)n[nH]c4c3)n2)c1`, the inhibition in assay [1] is 3.25%; in assay [2], 4.79%; in assay [3] it was 4.86%; in assay [4] it was 4.43%; in assay [5] it was 2.44%; in [6], 2.68%. In addition, the inhibition in assay [7] stood at 3.13%; in assay [8], 2.11%; in [9], 2.47%; in assay [10], 1.77%.

Take `Cc1cc(-c2ccccn2)cc(C)c1/C=C/c1cncc(-c2nn[nH]n2)c1`: the inhibition in assay [1] stood at 12.2%; in assay [2] it was 6.27%; in [3] it was 12.1%; in [4], 3.51%; in assay [5] it was 5.76%; in assay [6] it was 2.46%. Also, the inhibition amounted to 5.89% in [7], 2% in assay [8], 2.53% in [9] and 2.04% in assay [10].

On to `Cc1ccc2c(-c3ccnc(Nc4ccc5c(c4)OCCO5)n3)c(-c3ccc(C(F)(F)F)cc3)nn2n1`, for which the inhibition in [1] amounted to 2.37%; in assay [2] it was 1.2%; in assay [3], 2.26%; in assay [4] it was 3.03%; in [5], 3.63%; in assay [6] it was 2.95%. The inhibition turned out to be 2.42% in assay [7], 6.47% in assay [8], 6.18% in assay [9] and 0.76% in [10].

On to `CS(=O)(=O)Nc1cccc(-c2ccc3c(NC(=O)C4CC4)n[nH]c3c2)c1`, for which the inhibition is 3.59% in assay [1]; 1.24% in [2]; 2.48% in assay [3]; -0.41% in assay [4]; 1.73% in assay [5]; 1.34% in assay [6]. The inhibition was 2.16% in [7], 0.39% in [8], -0.61% in assay [9] and 0.24% in assay [10].

As for `NS(=O)(=O)c1cccc(Nc2cc(-c3ccc(F)cc3)n[nH]2)c1`, the inhibition in [1] is 3.29%; in assay [2], 2.9%; in assay [3], 3.78%; in assay [4], 2.36%; in assay [5], 5.63%; in assay [6], 4.45%. Further, the inhibition in assay [7] was found to be 6.86%; in assay [8] it was 6.02%; in assay [9] it was 9.4%; in assay [10] it was 1.22%.

In the case of `Nc1nccc(C#Cc2cncnc2Nc2ccc(OCc3cccc(F)c3)c(Cl)c2)n1`, the inhibition in [1] was determined as 5.62%; in assay [2], 5.15%; in assay [3] it was 5.74%; in [4], 2.37%; in [5], 5.43%; in assay [6], 1.99%. The inhibition in assay [7] is 7.43%; in [8] it was 0.49%; in assay [9] it was -0.22%; in assay [10] it was 0.91%.
